This is part of a sample that, as a whole, favours compounds with a hit. Of some 83,000 tested, about 20% had one in any assay.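 Single-dose data. Exposure time 48 hours. Values below 10 considered active.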 Values without a mark were called inactive. Activity calls are given as the source filed them.

The assay has as its system SNB-19 CNS. Briefly: NCI-60 one-dose screen, 48 h (100 = growth as untreated, 0 = no growth, -100 = all killed). The note with it: 10 µM unless noted.
`COc1cc(C2CC(=O)Nc3c2cnn3C)cc(OC)c1OC` (stereo not drawn): the growth was 108%. As for `C=C(c1ccc(C(=O)NCCCn2ccnc2)cc1)c1cc2c(cc1C)C(C)(C)CCC2(C)C`, the growth is 48.4%. Take `Nc1c(Br)cc2c(c1Br)Cc1cc(Cl)ccc1-2`: the growth was 88.5%. The same measure for `CCCCCCCCCCCCNC(=O)N[C@H](C(=O)N[C@H]1/C=C/CCNC(=O)/C=C/[C@H](C)NC1=O)C(C)C`: -25.8% (active). Then `C=C(C)[C@@H]1CC[C@]2(C(=O)NS(=O)(=O)c3ccccc3)CC[C@]3(C)[C@H](CC[C@@H]4[C@@]5(C)CC[C@H](OC(=O)NS(=O)(=O)c6ccccc6)C(C)(C)[C@@H]5CC[C@]43C)[C@@H]12`, with 14.4%; and `FC(F)(F)c1cc(-c2nnc3n2N=C(Cl)CS3)cc(C(F)(F)F)c1`, with 107%; and `Cc1cc(-c2ccccc2)on1`, with 104%. The same measure for `CNC(=O)c1c(NC(=O)c2cccc(C(F)(F)F)c2)sc2c1CCC(=O)C2`: 13.8%; for `COc1ccccc1/C=C/C(=O)CCC(=O)O`: 114%; for `CCc1c(C)c2ccc(O)c(-c3cc(-c4ccccc4)c(C#N)c(=O)[nH]3)c2oc1=O`: 108%. Turning to `O=C1OCC2=C1C(c1ccccc1)c1cc3c(cc1N2CCO)OCO3` (stereo not drawn), the growth was 36%.

Regarding `CCCCCCCCCCCCNC(=O)N[C@H](C(=O)N[C@H]1/C=C/OCCNC(=O)/C=C/[C@H](C(C)C)NC1=O)C(C)C`, the growth was 47.1%. The same measure for `COc1ccc(-n2nc(C(=O)Nc3ccc(F)cc3)nc2-c2cc(OC)c(OC)c(OC)c2)cc1`: 92.3%.

Source of the values: PubChem BioAssay (NCI).
